This note sets out measurements from PubChem BioAssay AID624404 (Broad Institute, 2012).

Hit rate of the full screen: of about 1,800 compounds, about 710 (39%) were called active. Not shown: some 28% with an inconclusive outcome.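 The calls were made as follows: active = luciferase signal rise whose fitted curve crosses a set activity limit at or below the top valid tested dose; inconclusive = flat fit with 30 to 70% rise, or poor fit; inactive = signal falling, flat within 30%, or crossing above top dose.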 The list is a sample of the results. Entries with a potency or affinity are not part of this list.

The nature of the assay: luciferase activators in glycosylation-insensitive reporter cells, dose response, counter-screen for N-linked glycosylation inhibitor project, D54 LucT cells, luminescence, cherry pick (AID 624404).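 Also: 0% = median neutral control signal and 100% = twice that signal.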 Conditions: D54 LucT luciferase reporter counterscreen, 24 h; series mostly up to 19.5 µM; activity increase (luciferase signal): at the top concentration. (In general: A counterscreen serves to expose hits that act by an unwanted route or on another target.)
On to `CCOC(=O)c1[nH]c(C)c(C(=O)OCC(=O)NC(C)c2ccc(F)cc2)c1C` (configuration not stated), for which the “activity increase (luciferase signal)” value is 3.88% (inactive).
Then `CCOC(=O)c1[nH]c(COC(=O)CCOc2ccccc2OC)c(C(=O)OCC)c1C`, with 16% (inactive).
Then `CCOC(=O)c1nnc(-c2ccc(C)cc2)nc1Sc1ccccc1Cl`, with -0.161% (inactive); and `Cc1cc2c(=Cc3ccc(N(C)C)cc3)c3ccccc3n2[n+]1C`, with 2.56% (inactive); and `COc1cc(-c2nc3ccc(N4CCN(C)CC4)cc3[nH]2)cc(OC)c1OC`, with 3.45% (inactive).
Then `COc1ccc2c(-c3cc4ccc(OCc5ccc(F)cc5)cc4oc3=O)cc(=O)oc2c1`, with -17.7% (inactive); and `CC1Cc2ccccc2N1C(=O)CSc1nn2c(=O)c(C(C)(C)C)nnc2s1` (configuration not stated), with 21.3% (inactive).
Take `C#CC(=O)CC1(CN(Cc2ccccc2)C(=O)OC(C)(C)C)CCCCC1`: the “activity increase (luciferase signal)” value is 38.3% (inactive).
Then `COc1ccc(Cl)cc1NC(=O)CN(C)CC(=O)Nc1cc(OC)c(OC)c(OC)c1`, with -4.41% (inactive); and `CCC12CCC3c4ccc(O)cc4CCC3C1CC(O)C2O` (configuration not stated), with 42.4% (inactive); and `O=C(c1cccc([N+](=O)[O-])c1)N1CCN(c2cccc(Cl)c2)CC1`, with 1.66% (inactive).
For `c1ccc(-c2n[nH]c(-c3ccccc3)c2-c2nc3ccccc3[nH]2)cc1`, the “activity increase (luciferase signal)” value was -18.4% (inactive).
With `c1ccc(-n2nnnc2-c2cccc3ccccc23)cc1`, the “activity increase (luciferase signal)” value is 43.7% (inactive).
For the molecule `COc1ccc(NC(=O)CSc2c3c(nc4ccccc24)CCCC3)c(OC)c1`, the “activity increase (luciferase signal)” value was -48.4% (inactive).
Turning to `CN(C)c1ccc(-c2ccnc3c2CC(C)(C(=O)NCc2ccccc2)O3)cc1` (configuration not stated), the “activity increase (luciferase signal)” value was 37% (inactive).
Then `O=C(N/N=C/c1ccc2c(c1)OCO2)c1sc2cc(Cl)ccc2c1Cl`, with 47.7% (inactive).
Take `CCOC(=O)/C=C/C(=O)Nc1ccc(S(=O)(=O)N(C)c2ccccc2)cc1`: the “activity increase (luciferase signal)” value is 12.7% (inactive).
Then `COc1ccc(OC)c(/C=C/c2ccc3cccc(O)c3n2)c1`, with 15.1% (inactive); and `O=C(COc1ccc(/C=N/NC(=O)c2cc3ccccc3o2)cc1Cl)Nc1ccccc1`, with 4.64% (inactive); and `O=C(O)CCC/C=C\C[C@@H]1[C@@H](/C=C/[C@@H](O)COc2cccc(Cl)c2)[C@H](O)C[C@@H]1O`, with 103% (inactive).
Regarding `CCOc1ccc(C2c3cc(OC)c(OC)cc3CC(=O)N2c2ccc(OC)cc2)cc1` (configuration not stated), the “activity increase (luciferase signal)” value was 10.7% (inactive).
Then `COc1cc2c(cc1OC)C(c1ccccc1)N(C(=O)CCl)CC2` (configuration not stated), with -85.1% (inactive); and `COc1ccc(CCn2c(=N)c(C(=O)NC3CCCC3)cc3c(=O)n4ccccc4nc32)cc1OC`, with -3.5% (inactive).
For `Cn1cnc([N+](=O)[O-])c1Oc1ccc2ccccc2c1`, the “activity increase (luciferase signal)” value is 0% (inactive).
Then `COc1ccc(/C=C/C(=O)c2ccc3c4c(cccc24)CC3)cc1OC`, with -2.39% (inactive); and `COc1cc(/C=C2/CCC/C(=C\c3cc(O)c(OC)c(Cl)c3)C2=O)cc(Cl)c1O`, with 46.5% (inactive).
As for `C=CCn1c(SCC(=O)c2[nH]c(C)c(C(=O)OC)c2C)nc2scc(-c3ccc(OC)c(OC)c3)c2c1=O`, the “activity increase (luciferase signal)” value was -40.3% (inactive).
With `Cc1cc(NC(=O)CSc2nc(C3CC3)nc3sc(C)c(C)c23)no1`, the “activity increase (luciferase signal)” value was -14.6% (inactive).
Then `CCOc1ccc(NC(=O)C(=O)NCCN2CCN(S(=O)(=O)c3ccc(C)cc3)CC2)cc1`, with 61.7% (inactive); and `CN(C)CCCN1C(=O)c2cccc3c(Br)ccc(c23)C1=O`, with 3.12% (inactive).
Then `Cc1cccc(N2CCN(C(=O)c3ccncc3)CC2)c1C`, with 56.1% (inactive).
Then `Cc1nn(C(C)(C)C)c(OC(=O)c2ccc3c(c2)OCO3)c1Sc1ccccc1`, with 14.5% (inactive).
For `c1ccc2cc3c(NCCN4CCOCC4)ccnc3cc2c1`, the “activity increase (luciferase signal)” value was 8.28% (inactive).
Then `c1ccc(-c2cc(NCCN3CCCCC3)c3ccccc3n2)cc1`, with 17.9% (inactive).
As to `Cc1cc(C)nc(/N=C(\N)Nc2ccc(OCc3ccccc3)cc2)n1`, the “activity increase (luciferase signal)” value is -26.1% (inactive).
Then `Cc1cccc2c(N)c3c(nc12)N(C)CC3`, with 12.8% (inactive).
Then `CCOC(=O)Nc1c2ccccc2nc2ccccc12`, with -12.6% (inactive); and `COc1cc2c(C(=O)N3CCN(c4cccc(Cl)c4)CC3)cn(C)c(=O)c2cc1OC`, with 44.3% (inactive).
For `Cc1ccc(S(=O)(=O)Cc2ccc(C(=O)N3CCN(c4cccc(C)c4C)CC3)o2)cc1`, the “activity increase (luciferase signal)” value was 14.2% (inactive).
Then `CC1(C(=O)NCC2CC2)Cc2c(-c3cccc(C(F)(F)F)c3)ccnc2O1` (configuration not stated), with 30.1% (inactive).
Then `COc1ccc(NC(=O)C2(C)Cc3c(-c4cccc(NC(C)=O)c4)ccnc3O2)cn1` (configuration not stated), with -1.4% (inactive); and `CC(=O)Nc1cccc(-c2ccnc3c2CC(C)(C(=O)NCc2ccco2)O3)c1` (configuration not stated), with 14.7% (inactive); and `CC(=O)Nc1cccc(-c2ccnc3c2CC(C)(C(=O)Nc2cccc(C(C)=O)c2)O3)c1` (configuration not stated), with 30.6% (inactive).
As to `COc1ccc(C2=NOC(C(=O)NCc3ccc(F)cc3)C2)cc1OC` (configuration not stated), the “activity increase (luciferase signal)” value is 10.8% (inactive).
`COC(=O)CNC(c1ccccc1Cl)c1cc(Br)ccc1NC(=O)CCN1CCOCC1` (configuration not stated): the “activity increase (luciferase signal)” value was 0.216% (inactive).
Then `Cc1cc(-n2c(C)cc(C(=O)CCl)c2C)no1`, with -33.1% (inactive); and `CCN(CC)S(=O)(=O)c1cc(NC(=O)Cn2ncc(Cl)c(Cl)c2=O)ccc1C`, with -30.1% (inactive).
Take `O=C(C[C@@H]1C[C@H]2c3cc(NC(=O)c4cccnc4)ccc3O[C@H]2[C@H](CO)O1)NCc1ccc(Oc2ccccc2)cc1`: the “activity increase (luciferase signal)” value was -29.6% (inactive).
On to `COc1ccc(Nc2nc(N)c(C(=O)c3ccc(F)cc3)s2)cc1`, for which the “activity increase (luciferase signal)” value was 26.8% (inactive).
As for `Cn1cnc(Sc2ncnc3nc[nH]c23)c1[N+](=O)[O-]`, the “activity increase (luciferase signal)” value was -7.2% [at 5 µM] (inactive).
Then `COc1ccc(-c2cc3ccccc3oc2=O)cc1NC(=S)NC(=O)c1ccc2c(c1)OCCO2`, with -9.68% (inactive); and `O=C(Nc1cccc(-c2nc3ncccc3o2)c1)c1sc2ccccc2c1Cl`, with 11.3% (inactive); and `COc1ccccc1OCC(=O)N/N=C/C=C/c1ccc([N+](=O)[O-])o1`, with 56.1% (inactive).
Then `Oc1cccc(Nc2c3ccccc3nc3ccccc23)c1`, with -11.7% (inactive).
Then `Oc1ccc(Nc2nc(NCC3CCCO3)c3ccccc3n2)cc1` (configuration not stated), with 14.1% (inactive).
`COc1ccc(C2Nc3ccc4ccccc4c3-c3c2c(=O)oc2ccccc32)cc1` (configuration not stated): the “activity increase (luciferase signal)” value is 5.1% (inactive).
Turning to `COc1cc2c(cc1OC)C(c1cc(Br)ccc1F)N(C(=O)CCl)CC2` (configuration not stated), the “activity increase (luciferase signal)” value is -93.9% (inactive).
On to `COc1ccc(S(=O)(=O)Nc2cccc3ccc(O)cc23)cc1`, for which the “activity increase (luciferase signal)” value is 11.4% (inactive).
Then `Oc1cc(Nc2ccccc2)cc2cccnc12`, with -44% (inactive); and `CCOC(=O)C(CC)(CC)C(=O)/C=C/c1cccc(Br)c1`, with 21.6% (inactive); and `COc1ccc(N2CCc3c(C)nc4c(OC)cccc4c32)cc1`, with -17.1% (inactive).
Take `COc1ccc(N2CCc3c(C)nc4c(OC)cc(OC)cc4c32)cc1`: the “activity increase (luciferase signal)” value was -17.5% (inactive).
Then `CCN(CC)CCC(=O)Nc1cccc2c1C(=O)c1ccccc1C2=O`, with 16.2% (inactive).
Regarding `CCN(CC)CCn1c2ccccc2c2cnc(N)c(C#N)c21`, the “activity increase (luciferase signal)” value is -41.8% (inactive).
Turning to `O=C(C=Cc1ccc2c(c1)OCO2)C=Cc1ccc2c(c1)OCO2`, the “activity increase (luciferase signal)” value was 11.4% (inactive).
Then `CC(=O)C1=C(C)OC(N)=C(C#N)C1c1cc([N+](=O)[O-])ccc1Cl` (configuration not stated), with -7.35% (inactive).
For the molecule `CCN1C(=O)c2cccc3c(S(=O)(=O)N4CCC(C)CC4)ccc1c23`, the “activity increase (luciferase signal)” value is 19.7% (inactive).
Then `C=CCN(CC=C)C(=O)CN1C(=O)NC(C)(c2ccc3cc(OC)ccc3c2)C1=O` (configuration not stated), with -2.95% (inactive); and `Cc1ccc(CCC(=O)Nc2ncc(Cc3cc(Cl)ccc3Cl)s2)o1`, with 6.25% (inactive); and `COc1ccc(-c2nc(NC(=O)C3CC(=O)N(c4ccc5c(c4)OCCO5)C3)sc2C)cc1` (configuration not stated), with -41.9% (inactive).
Take `CCCCCCCCCCCCCCCC[n+]1ccc(/C=N/O)cc1`: the “activity increase (luciferase signal)” value is -67.7% (inactive).
In the case of `CCOC(=O)C(C)Oc1cccc2c(=O)n(CC(=O)NCc3ccc(F)cc3)ccc12` (configuration not stated), the “activity increase (luciferase signal)” value is 13.6% (inactive).
Then `Cc1ccc(CNC(=O)Cc2ccc(Br)cc2)cc1`, with 46.7% (inactive); and `COc1ccc(CCn2c(=N)c(C(=O)NCc3ccco3)cc3c(=O)n4ccccc4nc32)cc1`, with -8.69% (inactive); and `CCN(CC)CCNC(=O)c1cc2c(-c3ccc(Cl)cc3)nn(C)c2s1`, with 49.2% (inactive).
Then `CC1(C(=O)NCc2ccccc2)Cc2c(-c3ccc4c(c3)OCO4)ccnc2O1` (configuration not stated), with 17.4% (inactive); and `COc1ccc(NC(=O)C2(C)Cc3c(-c4cccc(C(N)=O)c4)ccnc3O2)cn1` (configuration not stated), with 7.81% (inactive); and `CC1(C(=O)NCc2ccccc2)Cc2c(-c3ccccc3)ccnc2O1` (configuration not stated), with 2.35% (inactive).
`CC1(C(=O)Nc2ccc(Cl)cc2)Cc2c(-c3cccc(C(N)=O)c3)ccnc2O1` (configuration not stated): the “activity increase (luciferase signal)” value was 45.1% (inactive).
Then `CC(=O)c1cccc(-c2ccnc3c2CC(C(=O)NCc2ccco2)O3)c1` (configuration not stated), with 22.9% (inactive); and `COc1ccccc1C(=O)Nc1nnc(CCc2ccccc2)s1`, with 66.8% (inactive); and `CN(C)S(=O)(=O)c1ccc(N2CCCC2)c(C(=O)Nc2nc(-c3ccc(F)cc3)cs2)c1`, with 11.7% (inactive).
Take `CC(C)(C)n1nnnc1C(c1ccccc1)N1CCc2ccccc2C1` (configuration not stated): the “activity increase (luciferase signal)” value was 29.5% (inactive).
Then `Nc1ncnc(Sc2ccc(Cl)cc2)c1[N+](=O)[O-]`, with -13.9% (inactive).
Then `Cc1cccn2c(=O)c3cc(C(=O)NCCN4CCOCC4)c(=N)n(CCc4ccccc4)c3nc12`, with -13.9% (inactive).
For the molecule `CCNC(=O)c1cc2c(=O)n3cccc(C)c3nc2n(CCc2ccccc2)c1=N`, the “activity increase (luciferase signal)” value is 3.44% (inactive).
Then `CCC1=Nc2cc(C(=O)NCCCOC)ccc2Sc2ccccc21`, with -3.33% (inactive).
Consider `O=C(NCc1ccco1)c1nn2c(C(F)(F)F)cc(-c3cccs3)nc2c1Br`, for which the “activity increase (luciferase signal)” value is -13.3% (inactive).
As to `NNC(=O)c1oc2nc(-c3ccco3)cc(-c3ccco3)c2c1N`, the “activity increase (luciferase signal)” value was 37.9% (inactive).
Then `COc1ccc(C(=O)NCc2nnc(SCC(=O)NO)n2Cc2ccccc2)cc1`, with 26.2% (inactive); and `Cn1nc(C(F)(F)F)c(/C=N/OC(=O)c2ccccc2Cl)c1SCc1ccccc1Cl`, with -45.1% (inactive); and `Clc1ccc(C2=Nn3c(nnc3-c3cc(-c4ccccc4)n[nH]3)SC2)cc1`, with -0.549% (inactive).
Then `S=c1[nH]nc(-c2cc(-c3ccccc3)n[nH]2)n1/N=C/C(Br)=C/c1ccccc1`, with -47.3% (inactive).
As for `COc1ccc(OC)c(-c2nnc3n2N=C(c2ccc(OC)c(OC4CCCC4)c2)CS3)c1`, the “activity increase (luciferase signal)” value is -37.9% (inactive).
Then `CC(Oc1ccc2c(c1)c1ccnc3c4ccccc4c(=O)n2c13)C(=O)NCCN1CCOCC1` (configuration not stated), with -14.3% (inactive).
As to `Oc1ccc(NCc2ccccc2OCc2ccccc2)cc1`, the “activity increase (luciferase signal)” value is 24.2% (inactive).
As for `CCn1c2ccccc2c2cc(NC(=O)COC(=O)c3ccc(O)cc3)ccc21`, the “activity increase (luciferase signal)” value is 5.23% (inactive).
As to `c1ccc2c(c1)c1c(c3ccccc32)CN2CCCC2C1` (configuration not stated), the “activity increase (luciferase signal)” value is 0.935% (inactive).
`FC(F)(F)c1nnc2c(Sc3ccc(Cl)cc3)nc3ccccc3n12`: the “activity increase (luciferase signal)” value is -57% (inactive).
Then `Cc1nnc2c(NCCC(C)C)nc3ccccc3n12`, with 38.9% (inactive).
Consider `Cc1cc([N+](=O)[O-])ccc1Nc1nc2ccccc2n2cnnc12`, for which the “activity increase (luciferase signal)” value is 0.819% (inactive).
Then `CCN(CC)CCCNc1cc(C)c(C#N)c2nc3ccccc3n12`, with -16.2% (inactive).
